# BAP1 inh: inhibitors of BAP1 deubiquitinase, primary screen, biochemical, Ub-AMC fluorescence, kinetic; recombinant BAP1, Ub-AMC hydrolysis fluorescence kinetic; hits give low values; calls only at 20 µM; 0.48% of 72,000 active; AID 436, 2006;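 active = activity remaining at or below 50% of control, provided the compound also passes the data quality filters; inactive = the rest, including low values that fail the filters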;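 also: 100% = DMSO wells rate and 0% = substrate alone blank rate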
# Target sequence (Q92560 whole entry, looked up): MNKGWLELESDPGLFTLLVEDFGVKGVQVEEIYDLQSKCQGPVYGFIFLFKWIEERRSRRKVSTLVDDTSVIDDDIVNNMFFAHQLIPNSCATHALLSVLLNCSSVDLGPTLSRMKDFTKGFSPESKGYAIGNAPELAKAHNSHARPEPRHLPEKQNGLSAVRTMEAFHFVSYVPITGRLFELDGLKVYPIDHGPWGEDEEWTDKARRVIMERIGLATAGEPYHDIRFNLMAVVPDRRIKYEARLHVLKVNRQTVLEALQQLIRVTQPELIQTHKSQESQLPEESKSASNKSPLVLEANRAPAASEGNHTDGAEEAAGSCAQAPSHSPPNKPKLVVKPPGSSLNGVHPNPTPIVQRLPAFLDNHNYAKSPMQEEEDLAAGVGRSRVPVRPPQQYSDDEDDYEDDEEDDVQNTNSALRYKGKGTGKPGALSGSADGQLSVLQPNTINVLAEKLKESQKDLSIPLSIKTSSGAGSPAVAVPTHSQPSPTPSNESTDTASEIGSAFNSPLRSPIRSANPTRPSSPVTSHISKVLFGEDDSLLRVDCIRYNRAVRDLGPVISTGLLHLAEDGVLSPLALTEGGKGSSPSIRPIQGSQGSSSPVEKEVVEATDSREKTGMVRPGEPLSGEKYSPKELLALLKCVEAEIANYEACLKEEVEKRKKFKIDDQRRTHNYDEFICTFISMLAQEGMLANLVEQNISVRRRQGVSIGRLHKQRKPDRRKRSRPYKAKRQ
# hDAT+cocaine: changed hDAT dopamine uptake under cocaine IC80, either direction, primary screen, cocaine antagonist project, cell-based, LLC-PK1 hDAT, [14C]-dopamine uptake, MLSMR; Sodium-dependent dopamine transporter (Homo sapiens), Q01959; AID 449768, 2010; B-score at 10 µM; 1.3% of 110,000 active; LLC-PK1 hDAT cells, [14C]-dopamine uptake with cocaine IC80; actives deviate in either direction;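 active = Z score or B-score, a plate-position-corrected score, falls beyond the plate's 99.7% confidence bounds, in either direction; inactive = both scores lie inside the 99.7% bounds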;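 also: scored against the spread of the other compound wells on the same plate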
# D1 mod: D1 CRE-luciferase signal change, two-sided – cell-based, HEK293 D1, dopamine EC30, D1 allosteric modulator project, primary screen; D(1A) dopamine receptor (Homo sapiens), P21728; dopamine EC30 potentiation; actives deviate in either direction; B-score at 10 µM; 5.9% of 58,000 active; AID 641, 2007;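 active = luminescence count or its row- and column-corrected plate score outside the 99.7% band of the plate's sample wells, on either side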
# An asterisk follows results filed as active; i = inactive; . = no result given; + = active, no number. The full list was thinned out, with hits kept by preference.
SMILES,BAP1 inh,hDAT+cocaine,D1 mod
CCOc1cc(C2CC(=O)c3c(ccc4ccccc34)N2)ccc1O (stereo not drawn),.,-1.57,.
Cc1ccc(Cn2c(=N)n(CC(=O)c3ccco3)c3ccccc32)cc1,i,.,.
CCOC(=O)C(NC(C)=O)(Nc1ccc(S(=O)(=O)Nc2onc(C)c2C)cc1)C(F)(F)F (stereo not drawn),i,-0.372,-6.95*
N#CC1=C(N)NC(SCC(=O)Nc2ccc(Br)cc2)=C(C#N)C12CCCCC2,.,-1.81,.
COc1cc(S(=O)(=O)N2CCCCC2)ccc1NC=O,.,.,-4.25*
COC(=O)Nc1ccc(S(=O)(=O)N(C)C)cc1,i,-2.81*,-0.0277
COCCOC(=O)C1=C(C)NC2=C(C(=O)CC(C)(C)C2)C1c1ccc(OC)c(OC)c1 (stereo not drawn),i,.,.
Cc1cc(C(=O)NCC(=O)O)c(C)o1,.,-0.724,.
CCc1nc(N2CCN(C(=O)c3ccco3)CC2)c2oc3ccccc3c2n1,i,2.82*,0.00466
CCOc1ccc(NC(=O)c2ccc(OC)cc2)c([N+](=O)[O-])c1,i,.,.
CCCCOCCCn1c(-c2ccco2)nc2nc3ccccc3nc21,.,3.45*,-0.0959
Cc1cccc(NC(=O)c2ccc(S(=O)(=O)N(C)C)cc2)c1,i,3.06*,-1.19
O=C(Cn1nc(-c2ccccc2)nc1-c1ccccc1)OC1CCCCC1,.,1.11,.
Cc1nn(C(=O)c2cccs2)c(N)c1-c1ccccc1,i,-0.474,-0.807
O=C(/C=C/c1ccc(Cl)cc1)NCCN1CCOCC1,.,-7.83*,.
Brc1ccc(CN2C3=NCCN3c3ccccc32)cc1,i,.,.
Cc1ccc(-c2nnc(N)s2)cc1C,i,.,.
O=C(Nc1ncc(S(=O)(=O)c2ccc([N+](=O)[O-])cc2)s1)c1ccc(S(=O)(=O)N2CCCCC2)cc1,i,.,.
Cn1c(C(O)c2ccccc2)[n+](C)c2ccccc21 (stereo not drawn),i,.,.
CC(C)(C)c1ccc(C(=O)Nc2cccc(NC(=O)c3cccc4ccccc34)c2)cc1,i,.,.
Cc1ccn2c(-c3csc(NCc4ccccc4)n3)c(C)nc2c1,.,2.9*,.
N=c1c(C(=O)NCc2ccco2)cc2c(=O)n3ccccc3nc2n1CCc1ccccc1,.,4.05*,-2.97
CSc1nc(NCc2ccco2)c2c3c(sc2n1)CN(C)CC3,.,0.294,-4.05*
CCOC(=O)C(=CNc1ccc(C)cc1C)C(=O)OCC,.,2.68,.
COCCCNc1oc(-c2ccccc2OC)nc1C#N,.,-0.378,-0.0595
SMILES,BAP1 inh,hDAT+cocaine,D1 mod
COc1c(C)cccc1C(=O)Nc1ccc(N2CCN(S(C)(=O)=O)CC2)cc1,i,-7.94*,-0.00277
COc1ccc(-c2c3c(=O)n(C)c(=O)n(C)c3c3nnc4ccccc4n23)cc1,i,.,-0.705
Cc1ccc(C(=O)COC(=O)c2ccccc2Sc2ccc([N+](=O)[O-])cc2)cc1,i,.,.
Cc1ccc(C)c(C(=O)Nc2c(C(N)=O)oc3ccccc23)c1,i,0.335,0.7
O=C(CCCC(=O)N1CCCc2ccccc21)N1CCCc2ccccc21,.,2.72*,-0.269
CCC[C@@H]1CCCO[C@@](C(=O)NCc2ccccn2)(C(F)(F)F)C1,.,-0.117,.
Cc1nc(N)nc(-c2ccccc2O)n1,.,-0.445,.
CC(=O)N1CCN(c2ccc(NC(=O)c3ccc(C)cc3)cc2)CC1,.,0.00742,.
CN(CC#CCC(O)(c1ccccc1)C1CCCC1)Cc1ccccc1 (stereo not drawn),i,.,.
CC(C)Oc1ccc(/C=N/NC(=O)C(CSCc2ccccc2)NC(=O)c2ccc([N+](=O)[O-])cc2)cc1 (stereo not drawn),.,-6.05*,.
C=CCOc1ccc(C2Oc3ccccc3C3CC(c4ccc(OC)cc4)=NN32)cc1 (stereo not drawn),i,.,.
CCOC(=O)c1c(NC(=O)CSc2n[nH]c(-c3ccco3)n2)sc(C)c1C,i,-1.55,6.88*
O=C(NC1CCCCC1)NC1(C(=O)N2CCN3CCCC3C2)CCCCC1 (stereo not drawn),i,0.0278,-3.05*
CC1CC(C)CN(S(=O)(=O)c2ccc(C(=O)NCCCn3ccnc3)cc2)C1 (stereo not drawn),i,-0.718,0.159
CCCCSCc1ccc(C(=O)O)o1,.,-0.256,.
c1ccc(-c2nc3cnccn3c2Nc2ccc3c(c2)OCCO3)cc1,i,2.53*,0.559
c1ccc(-c2nnc(Cn3c4ccccc4c4nc5ccccc5nc43)o2)cc1,.,.,0.496
COc1ccc(-c2[nH]c(-c3ccc(C(=O)O)cc3)nc2-c2ccccc2)cc1,.,-2.36*,.
COc1cccc(CNCCc2c[nH]c3ccccc23)c1OCc1ccc(F)cc1,.,0.877,.
CC(C)Cc1cc(C(=O)Nc2c(F)cc(F)cc2Br)no1,i,6.5*,-0.15
COC(=O)c1ccc(-n2nnnc2SCC(=O)NC(C)(C)C)cc1,i,.,.
Cc1ccccc1Nc1nc(CSc2nnnn2-c2ccccc2)cs1,.,-7.97*,.
CC1CC(C)CN(c2nc3c(c(=O)n(C)c(=O)n3C)n2Cc2ccc(Cl)cc2)C1 (stereo not drawn),i,.,.
COc1ccc(-n2c(Cc3cccn3C)nnc2SCC(=O)Nc2ccc(C)cc2)cc1,i,2.35*,0.0928
O=C(COC(=O)c1cccnc1Nc1cccc(C(F)(F)F)c1)NCCN1C(=O)CSC1=O,i,3.52*,.
SMILES,BAP1 inh,hDAT+cocaine,D1 mod
CCOC(=O)n1c(=O)oc2cc(S(=O)(=O)N3CCCCC3)ccc21,i,1.02,-0.0393
ONC(=Nc1ccc(Cl)cc1)c1ccccc1,.,-9.65*,.
CCOC(=O)c1ccc(NC(=O)CCC(=O)OC)cc1,i,-1.51,0.329
Cc1cccc(N(C)S(=O)(=O)c2cccc3nsnc23)c1,.,0.0384,-1.47
CCCN1CCCc2cc(CN(CCCN3CCOCC3)C(=O)Nc3ccc(OCC)cc3)ccc21,.,2.73*,.
Cc1cc(C(=O)Nc2nc3c(s2)CCCC3)cs1,i,0.425,-5*
CCOC(=O)CNS(=O)(=O)c1c(C)noc1C,i,-0.692,0.241
COC(=O)c1c(NC(=O)C2C(C=C(Cl)Cl)C2(C)C)sc2c1CCCC2 (stereo not drawn),i,.,.
CCOc1c2ccc(C(=O)NCc3ccc(C)cc3)cc2nn1CC,.,3.16*,.
Cn1c(CN2CCN(CC#N)CC2)c(C#N)c2ccccc21,.,0.222,.
CC1=C(C(=O)OCCOc2ccccc2)C(c2ccccc2[N+](=O)[O-])C2=C(CCCC2=O)N1 (stereo not drawn),i,.,.
Clc1cccc2sc(N3CCOCC3)nc12,i,-0.488,0.617
NC1=NC[C@H](Cc2ccccc2)N1CCc1cccc(F)c1,.,0.601,.
CCOC(=O)C1=C(C)NC(=O)NC1c1c(C)nn(-c2ccccc2)c1Cl (stereo not drawn),i,1.06,0.295

# Screens as filed in PubChem.
